Experiment [1] can be described thus: NCI Yeast Anticancer Drug Screen. Data for the rad50 strain (AID 155).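 Further: 0% = growth of vehicle-only cultures of the same strain.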 The settings on record: S. cerevisiae rad50 strain growth inhibition, hits give high values. In outline:
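Yeast carrying a defined DNA repair defect were exposed to test compounds, and growth was compared with vehicle-treated controls to give percent inhibition.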

Experiment [2] is described as follows: NCI Yeast Anticancer Drug Screen. Data for the mec2-1 strain (AID 157). The following applies: S. cerevisiae mec2-1 strain, hits give high values. In outline:
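Mutant yeast (mec2-1) grown with compound; growth inhibition relative to vehicle control reported.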

Experiment [3] can be described thus: NCI Yeast Anticancer Drug Screen. Data for the sgs1 mgt1 strain (AID 161).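 Further: 0% = growth of cultures given vehicle only.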 The following applies: S. cerevisiae sgs1 mgt1 strain, hits give high values. The method in brief:
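Compounds are added to genetically altered yeast, and growth is compared with cultures given vehicle alone to give percent inhibition.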

The nature of experiment [4]: NCI Yeast Anticancer Drug Screen. Data for the cln2 rad14 strain (AID 165).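 Further: 0% = growth equal to vehicle treated cultures.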 The settings on record: S. cerevisiae cln2 rad14 strain, hits give high values. The method in brief:
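Readout is yeast growth inhibition versus vehicle-treated controls, using a strain with cln2 and rad14 alterations exposed to compound.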

A short description of experiment [5]: NCI Yeast Anticancer Drug Screen. Data for the bub3 strain (AID 167). The following applies: S. cerevisiae bub3 mutant strain, hits give high values. In outline:
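Compounds were applied to a genetically altered yeast strain carrying a cell-cycle control defect. Growth inhibition was scored against vehicle-treated controls.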

Experiment [6] can be described thus: NCI Yeast Anticancer Drug Screen. Data for the mlh1 rad18 strain (AID 175). The settings on record: S. cerevisiae mlh1 rad18 strain growth inhibition, hits give high values. The method in brief: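 Genetically defined yeast (DNA repair-deficient) exposed to compounds; growth inhibition determined relative to vehicle.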
The mark [7] stands for this setting: at 5.0 µM (retest, dose inferred, filed as 0.5).
The mark [8] stands for this setting: at 50.0 µM (retest, dose inferred, filed as 5.0).

This is part of a sample that, as a whole, favours compounds with a hit. Of some 79,000 tested, about 15% had one in any assay. Unmarked numbers belong to inactive results. Calls of active or inactive are those of the source. No stated cut-off is given here; in the data, active means growth inhibition above about 70%; inactive means the rest.

With `COc1ccc2nc3cc(Cl)ccc3c(NCCCCN(C)C)c2c1`, the growth inhibition was -2% in experiment [1] (setting [7]); 21% in experiment [1] (setting [8]); 40.7% in experiment [1] (at 50.0 µM); 1% in experiment [2] (setting [7]); 18% in experiment [2] (setting [8]); 35.8% in experiment [2] (at 50.0 µM). In addition, the growth inhibition in experiment [3] (setting [7]) is -5%; in experiment [3] (setting [8]), 30%; in experiment [3] (at 50.0 µM), 37.5%; in experiment [4] (setting [7]), 5%; in experiment [4] (setting [8]) it was 21%; in experiment [4] (at 50.0 µM) it was 89.2% (active). In addition, the growth inhibition is -3% in experiment [5] (setting [7]); 18% in experiment [5] (setting [8]); 39.6% in experiment [5] (at 50.0 µM); 0% in experiment [6] (setting [7]); 21% in experiment [6] (setting [8]); 31.5% in experiment [6] (at 50.0 µM).

As to `O=C(N/N=C/c1ccccc1O)C1Cc2ccccc2C1C(Cl)Cl` (configuration not stated), the growth inhibition was 51% in experiment [1] (setting [7]); 97% (active) in experiment [1] (setting [8]); 88% (active) in experiment [1] (at 50.0 µM); 36% in experiment [2] (setting [7]); 98% (active) in experiment [2] (setting [8]); 91.3% (active) in experiment [2] (at 50.0 µM). Moreover, the growth inhibition in experiment [3] (setting [7]) is 47%; in experiment [3] (setting [8]), 99% (active); in experiment [3] (at 50.0 µM), 93% (active); in experiment [4] (setting [7]), 31%; in experiment [4] (setting [8]), 95% (active); in experiment [4] (at 50.0 µM), 89.5% (active). Moreover, the growth inhibition was 45% in experiment [5] (setting [7]); 82% (active) in experiment [5] (setting [8]); 90.7% (active) in experiment [5] (at 50.0 µM); 59% in experiment [6] (setting [7]); 98% (active) in experiment [6] (setting [8]); 90.8% (active) in experiment [6] (at 50.0 µM).

As to `CCCCCN1C(=O)CC(C(=O)OCC)=C1C`, the growth inhibition was 3% in experiment [1] (setting [7]); -14% in experiment [1] (setting [8]); -12% in experiment [1] (at 50.0 µM); -3% in experiment [2] (setting [7]); -8% in experiment [2] (setting [8]); -17.2% in experiment [2] (at 50.0 µM). The growth inhibition in experiment [3] (setting [7]) is -4%; in experiment [3] (setting [8]), -14%; in experiment [3] (at 50.0 µM), -23.9%; in experiment [4] (setting [7]), -9%; in experiment [4] (setting [8]), 1%; in experiment [4] (at 50.0 µM), 76.5% (active). The growth inhibition in experiment [5] (setting [7]) is -3%; in experiment [5] (setting [8]), 3%; in experiment [5] (at 50.0 µM) it was 30.3%; in experiment [6] (setting [7]), 1%; in experiment [6] (setting [8]) it was -10%; in experiment [6] (at 50.0 µM), 9.1%.

For `COc1ccc2cc(CNCCCCCCCCNCc3ccc4cc(OC)ccc4c3)ccc2c1`, the growth inhibition in experiment [1] (setting [7]) was 22%; in experiment [1] (setting [8]), 99% (active); in experiment [1] (at 50.0 µM), 97.7% (active); in experiment [2] (setting [7]) it was 6%; in experiment [2] (setting [8]), 100% (active); in experiment [2] (at 50.0 µM), 97.2% (active). Moreover, the growth inhibition in experiment [3] (setting [7]) was 19%; in experiment [3] (setting [8]), 99% (active); in experiment [3] (at 50.0 µM), 95.1% (active); in experiment [4] (setting [7]) it was 9%; in experiment [4] (setting [8]), 99% (active); in experiment [4] (at 50.0 µM), 94.5% (active). The growth inhibition in experiment [5] (setting [7]) is 9%; in experiment [5] (setting [8]) it was 100% (active); in experiment [5] (at 50.0 µM), 93.7% (active); in experiment [6] (setting [7]) it was 31%; in experiment [6] (setting [8]), 99% (active); in experiment [6] (at 50.0 µM) it was 97.2% (active).

For `N#CC1=C(N)OC(/C=C/c2ccccc2)=C(C#N)C1c1ccccc1` (configuration not stated), the growth inhibition in experiment [1] (setting [7]) was 33%; in experiment [1] (setting [8]), 81% (active); in experiment [1] (at 50.0 µM), 90.2% (active); in experiment [2] (setting [7]), 25%; in experiment [2] (setting [8]), 81% (active); in experiment [2] (at 50.0 µM) it was 76.3% (active). Further, the growth inhibition was 30% in experiment [3] (setting [7]); 91% (active) in experiment [3] (setting [8]); 93.6% (active) in experiment [3] (at 50.0 µM); 33% in experiment [4] (setting [7]); 86% (active) in experiment [4] (setting [8]); 101% (active) in experiment [4] (at 50.0 µM). In addition, the growth inhibition in experiment [5] (setting [7]) is 23%; in experiment [5] (setting [8]), 81% (active); in experiment [5] (at 50.0 µM), 75% (active); in experiment [6] (setting [7]), 19%; in experiment [6] (setting [8]), 86% (active); in experiment [6] (at 50.0 µM), 88.3% (active).

Regarding `CSc1nc(COC(=O)NC(C)C)c(COC(=O)NC(C)C)n1-c1ccccc1`, the growth inhibition in experiment [1] (setting [7]) is -12%; in experiment [1] (setting [8]) it was 11%; in experiment [1] (at 50.0 µM) it was -17.1%; in experiment [2] (setting [7]), 23%; in experiment [2] (setting [8]) it was 11%; in experiment [2] (at 50.0 µM) it was 4.2%. Further, the growth inhibition in experiment [3] (setting [7]) was -19%; in experiment [3] (setting [8]), -6%; in experiment [3] (at 50.0 µM), -6.15%; in experiment [4] (setting [7]), 13%; in experiment [4] (setting [8]), 4%; in experiment [4] (at 50.0 µM) it was 53.1%. Besides, the growth inhibition in experiment [5] (setting [7]) was 8%; in experiment [5] (setting [8]), 22%; in experiment [5] (at 50.0 µM) it was -12.7%; in experiment [6] (setting [7]) it was -1%; in experiment [6] (setting [8]), -6%; in experiment [6] (at 50.0 µM), 18.9%.

Consider `O=c1ccn(C2OC(COC(c3ccccc3)(c3ccccc3)c3ccccc3)C(O)C2O)c(=O)[nH]1` (configuration not stated), for which the growth inhibition in experiment [1] (setting [7]) is 34%; in experiment [1] (setting [8]), 98% (active); in experiment [1] (at 50.0 µM) it was 90.8% (active); in experiment [2] (setting [7]), 27%; in experiment [2] (setting [8]), 99% (active); in experiment [2] (at 50.0 µM), 92.9% (active). Further, the growth inhibition in experiment [3] (setting [7]) is 25%; in experiment [3] (setting [8]), 99% (active); in experiment [3] (at 50.0 µM), 93.3% (active); in experiment [4] (setting [7]) it was 30%; in experiment [4] (setting [8]) it was 98% (active); in experiment [4] (at 50.0 µM) it was 92.4% (active). For the same compound, the growth inhibition in experiment [5] (setting [7]) is 38%; in experiment [5] (setting [8]) it was 98% (active); in experiment [5] (at 50.0 µM) it was 91.8% (active); in experiment [6] (setting [7]), 31%; in experiment [6] (setting [8]), 98% (active); in experiment [6] (at 50.0 µM) it was 90.3% (active).

On to `O=c1cc(/C=C/c2ccccc2)cccc1O`, for which the growth inhibition in experiment [1] (setting [7]) is 79% (active); in experiment [1] (setting [8]), 97% (active); in experiment [1] (at 50.0 µM), 97.8% (active); in experiment [2] (setting [7]) it was 90% (active); in experiment [2] (setting [8]) it was 96% (active); in experiment [2] (at 50.0 µM), 98.2% (active). The growth inhibition was 84% (active) in experiment [3] (setting [7]); 99% (active) in experiment [3] (setting [8]); 98.5% (active) in experiment [3] (at 50.0 µM); 56% in experiment [4] (setting [7]); 98% (active) in experiment [4] (setting [8]); 96.9% (active) in experiment [4] (at 50.0 µM). Also, the growth inhibition is 97% (active) in experiment [5] (setting [7]); 93% (active) in experiment [5] (setting [8]); 97.5% (active) in experiment [5] (at 50.0 µM); 58% in experiment [6] (setting [7]); 98% (active) in experiment [6] (setting [8]); 97.9% (active) in experiment [6] (at 50.0 µM).

Regarding `CCCCCOC(=O)C(C)SC#N` (configuration not stated), the growth inhibition in experiment [1] (setting [7]) was 12%; in experiment [1] (setting [8]) it was 45%; in experiment [1] (at 50.0 µM), 42.2%; in experiment [2] (setting [7]) it was -13%; in experiment [2] (setting [8]), 54%; in experiment [2] (at 50.0 µM), 47.9%. Also, the growth inhibition in experiment [3] (setting [7]) is 4%; in experiment [3] (setting [8]) it was 80% (active); in experiment [3] (at 50.0 µM), 66.7%; in experiment [4] (setting [7]), 6%; in experiment [4] (setting [8]) it was 29%; in experiment [4] (at 50.0 µM), 92.3% (active). For the same compound, the growth inhibition in experiment [5] (setting [7]) was 9%; in experiment [5] (setting [8]), 52%; in experiment [5] (at 50.0 µM), 54.9%; in experiment [6] (setting [7]), 19%; in experiment [6] (setting [8]) it was 44%; in experiment [6] (at 50.0 µM) it was 73.8% (active).

For the origin of these results see PubChem BioAssay (NCI).
